Test results reported in PubChem BioAssay AID1159580 (chemical genetic matrix, 2015).
In all, about 5,500 compounds went through this assay and about 2,000 (36%) were called active. About 18% were inconclusive and are not listed. No stated cut-off is given here; in the data, active means normalized growth mostly below about 0.91 (no sharp cut-off); inconclusive means no clear call, values can overlap the other calls; inactive means mostly above about 0.92. The list shows a part of the results.

Experiment: chemical genetic growth profiling, strain panel (AID 1159580);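 further: tested at 20 µM; growth read once vehicle control cultures reached saturation at 30 °C; 1 = growth at the plate median or of vehicle wells; lower values mean less growth of the strain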
Conditions: growth OD

Measured: normalized growth

O=C(O)CNCP(=O)(O)O
inactive: S. cerevisiae deletion strains, locus YJR075W, strain HOC1, active compounds read low 1.01 | S. cerevisiae deletion strains, locus YKL009W, strain mrt4, active compounds read low 1.04 | S. cerevisiae deletion strains, locus YKL068W, active compounds read low 1.01 | S. cerevisiae deletion strains, locus YKL085W, strain MDH1 (second series), active compounds read low 1 | S. cerevisiae deletion strains, locus YKL085W, strain MDH1, active compounds read low 1 | S. cerevisiae deletion strains, locus YKL160W, strain elf1, active compounds read low 1.02 | S. cerevisiae deletion strains, locus YKL190W, strain CNB1, active compounds read low 1.01 | S. cerevisiae deletion strains, locus YKR001C, strain vps1, active compounds read low 1.02 | S. cerevisiae deletion strains, locus YKR026C, strain gcn3, active compounds read low 1.02 | S. cerevisiae deletion strains, locus YKR091W, strain srl3, active compounds read low 1.01 | S. cerevisiae deletion strains, locus YLL001W, strain dnm1, active compounds read low 1.02 | S. cerevisiae deletion strains, locus YLL026W, active compounds read low 1.01 | S. cerevisiae deletion strains, locus YLL041C, strain sdh2, active compounds read low 1.01 | S. cerevisiae deletion strains, locus YLR027C, strain aat2, active compounds read low 1.01 | S. cerevisiae deletion strains, locus YLR039C, strain RIC1, active compounds read low 1.03 | S. cerevisiae deletion strains, locus YLR058C, strain SHM2, active compounds read low 1.01 | S. cerevisiae deletion strains, locus YLR102C, strain apc9, active compounds read low 1.01 | S. cerevisiae deletion strains, locus YLR113W, strain HOG1, active compounds read low 1.02 | S. cerevisiae deletion strains, locus YLR221C, strain rsa3, active compounds read low 1.01 | S. cerevisiae deletion strains, locus YLR258W, strain gsy2, active compounds read low 1.02 | S. cerevisiae deletion strains, locus YLR262C, strain YPT6 (second series), active compounds read low 1.03 | S. cerevisiae deletion strains, locus YLR262C, strain YPT6, active compounds read low 1.03 | S. cerevisiae deletion strains, locus YLR268W, strain sec22, active compounds read low 1 | S. cerevisiae deletion strains, locus YLR320W, strain mms22, active compounds read low 1.03 | S. cerevisiae deletion strains, locus YLR330W, strain CHS5, active compounds read low 1.01 | S. cerevisiae deletion strains, locus YLR342W, strain FKS1 (second series), active compounds read low 1.03 | S. cerevisiae deletion strains, locus YLR342W, strain FKS1, active compounds read low 1.03 | S. cerevisiae deletion strains, locus YLR357W, strain rsc2, active compounds read low 1.03 | S. cerevisiae deletion strains, locus YLR370C, strain arc18, active compounds read low 1 | S. cerevisiae deletion strains, locus YLR371W, strain rom2, active compounds read low 1.01 | S. cerevisiae deletion strains, locus YLR384C, strain iki3, active compounds read low 0.993 | S. cerevisiae deletion strains, locus YLR418C, strain cdc73, active compounds read low 1.02 | S. cerevisiae deletion strains, locus YML016C, strain PPZ1, active compounds read low 1 | S. cerevisiae deletion strains, locus YML032C, strain rad52, active compounds read low 1.01 | S. cerevisiae deletion strains, locus YML120C, strain ndi1, active compounds read low 1.02 | S. cerevisiae deletion strains, locus YML124C, strain tub3, active compounds read low 1.01 | S. cerevisiae deletion strains, locus YMR058W, strain fet3, active compounds read low 1.02 | S. cerevisiae deletion strains, locus YMR078C, strain ctf18, active compounds read low 1.01 | S. cerevisiae deletion strains, locus YMR125W, strain sto1, active compounds read low 1.02 | S. cerevisiae deletion strains, locus YMR129W, active compounds read low 1.01 | S. cerevisiae deletion strains, locus YMR205C, strain PFK2, active compounds read low 1.05 | S. cerevisiae deletion strains, locus YMR223W, strain ubp8, active compounds read low 1.01 | S. cerevisiae deletion strains, locus YMR231W, strain pep5, active compounds read low 1 | S. cerevisiae deletion strains, locus YMR263W, strain SAP30, active compounds read low 1.01 | S. cerevisiae deletion strains, locus YMR307W, strain GAS1, active compounds read low 0.975 | S. cerevisiae deletion strains, locus YNL067W, strain RPL9B, active compounds read low 1.02 | S. cerevisiae deletion strains, locus YNL071W, strain lat1, active compounds read low 1.02 | S. cerevisiae deletion strains, locus YNL128W, strain TEP1, active compounds read low 1 | S. cerevisiae deletion strains, locus YNL153C, strain GIM3, active compounds read low 1 | S. cerevisiae deletion strains, locus YNL183C, strain NPR1, active compounds read low 0.917 | S. cerevisiae deletion strains, locus YNL209W, strain ssb2, active compounds read low 1.03 | S. cerevisiae deletion strains, locus YNL233W, strain BNI4, active compounds read low 1.02 | S. cerevisiae deletion strains, locus YNL248C, strain rpa49, active compounds read low 1.01 | S. cerevisiae deletion strains, locus YNL250W, strain rad50, active compounds read low 1 | S. cerevisiae deletion strains, locus YNL271C, strain bni1, active compounds read low 1.01 | S. cerevisiae deletion strains, locus YNL298W, strain CLA4, active compounds read low 1.02 | S. cerevisiae deletion strains, locus YNL307C, strain MCK1, active compounds read low 1.02 | S. cerevisiae deletion strains, locus YNL322C, strain KRE1 (second series), active compounds read low 1.02 | S. cerevisiae deletion strains, locus YNL322C, strain KRE1, active compounds read low 1 | S. cerevisiae deletion strains, locus YNR049C, strain mso1, active compounds read low 1.02 | S. cerevisiae deletion strains, locus YNR052C, strain pop2, active compounds read low 1.01 | S. cerevisiae deletion strains, locus YOL006C, strain TOP1, active compounds read low 1.05 | S. cerevisiae deletion strains, locus YOL012C, strain htz1 0.788 | S. cerevisiae deletion strains, locus YOL147C, strain pex11, active compounds read low 1.01 | S. cerevisiae deletion strains, locus YOR001W, strain rrp6, active compounds read low 1.01 | S. cerevisiae deletion strains, locus YOR061W, strain CKA2, active compounds read low 1 | S. cerevisiae deletion strains, locus YOR069W, strain VPS5, active compounds read low 1.01 | S. cerevisiae deletion strains, locus YOR070C, strain gyp1, active compounds read low 1.02 | S. cerevisiae deletion strains, locus YOR080W, strain dia2, active compounds read low 1.01 | S. cerevisiae deletion strains, locus YOR083W, strain WHI5, active compounds read low 1.01 | S. cerevisiae deletion strains, locus YOR106W, strain vam3, active compounds read low 1.02 | S. cerevisiae deletion strains, locus YOR136W, strain idh2, active compounds read low 1.02 | S. cerevisiae deletion strains, locus YOR144C, strain elg1, active compounds read low 1.02 | S. cerevisiae deletion strains, locus YOR184W, strain ser1, active compounds read low 1.02 | S. cerevisiae deletion strains, locus YOR231W, strain MKK1, active compounds read low 0.977 | S. cerevisiae deletion strains, locus YOR265W, strain rbl2, active compounds read low 1.01 | S. cerevisiae deletion strains, locus YOR270C, strain vph1, active compounds read low 1.03 | S. cerevisiae deletion strains, locus YOR290C, strain snf2, active compounds read low 1.02 | S. cerevisiae deletion strains, locus YOR316C, strain cot1, active compounds read low 1.01 | S. cerevisiae deletion strains, locus YPL051W, strain arl3, active compounds read low 1.02 | S. cerevisiae deletion strains, locus YPL055C, strain LGE1, active compounds read low 0.987 | S. cerevisiae deletion strains, locus YPL078C, strain atp4, active compounds read low 1.02 | S. cerevisiae deletion strains, locus YPL106C, strain sse1, active compounds read low 1.02 | S. cerevisiae deletion strains, locus YPL240C, strain hsp82, active compounds read low 1.02 | S. cerevisiae deletion strains, locus YPL241C, strain CIN2, active compounds read low 0.999 | S. cerevisiae deletion strains, locus YPL256C, strain CLN2, active compounds read low 0.962 | S. cerevisiae deletion strains, locus YPR119W, strain clb2, active compounds read low 1.01 | S. cerevisiae deletion strains, locus YPR141C, strain kar3, active compounds read low 1.02 | S. cerevisiae deletion strains, locus YPR163C, strain tif3, active compounds read low 1.01 | S. cerevisiae deletion strains, locus YPR167C, strain met16, active compounds read low 1.02 | S. cerevisiae deletion strains, strain wtn01, active compounds read low 1.01 | S. cerevisiae strains, strain wild type, active compounds read low 0.997
